Measured values published in PubChem BioAssay (NCI).
This is part of a sample that, as a whole, favours compounds with a hit. Of some 83,000 tested, about 20% had one in any assay.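 Treatment: one concentration, 48 hours, 96-well format. Scoring: percent growth, with anything below 10 considered active.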 The source made the active and inactive calls.

Assays:
Assay in all cases: NCI-60 one-dose screen, 48 h (100 = growth as untreated, 0 = no growth, -100 = all killed)
[1] = tested on: RPMI-8226 leukemia; details: 10 µM unless noted
[2] = tested on: OVCAR-8 ovarian; details: 10 µM unless noted
[3] = tested on: OVCAR-5 ovarian; details: 10 µM unless noted
[4] = tested on: OVCAR-4 ovarian; details: 10 µM unless noted
[5] = tested on: IGROV1 ovarian; details: 10 µM unless noted
[6] = tested on: OVCAR-3 ovarian; details: 10 µM unless noted
[7] = tested on: HS 578T breast; details: 10 µM unless noted
[8] = tested on: NCI/ADR-RES ovarian; details: 10 µM unless noted
[9] = tested on: T-47D breast; details: 10 µM unless noted
[10] = tested on: BT-549 breast; details: 10 µM unless noted
[11] = tested on: MDA-MB-435 melanoma; details: 10 µM unless noted
[12] = tested on: SW-620 colon; details: 10 µM unless noted
[13] = tested on: MCF7 breast; details: 10 µM
[14] = tested on: HCT-116 colon; details: 10 µM unless noted
[15] = tested on: KM12 colon; details: 10 µM unless noted
[16] = tested on: HCC-2998 colon; details: 10 µM unless noted

Measured: growth

CC(=O)c1ccc(Nc2nc(NCCO)nc(Nc3ccc(Cl)cc3)n2)cc1
inactive: [1] 89.5% | [2] 93.4% | [3] 96.1% | [4] 95.7% | [5] 98.7% | [6] 95.5% | [7] 87.2% | [8] 91.9% | [9] 79.9% | [10] 97.3% | [11] 59.4% | [12] 94.5% | [13] 69.1% | [14] 98.4% | [15] 90.8%

COc1cccc2c1C=C1CCCCC3=Cc4c(OC)cccc4OC13O2
active: [11] -15.8%
inactive: [1] 42.6% | [2] 53.1% | [3] 63.9% | [4] 57.7% | [5] 57.5% | [6] 14.2% | [7] 42.8% | [8] 16.5% | [9] 40.3% | [10] 64% | [12] 27.2% | [13] 26.5% | [14] 22.1% | [16] 71.1% | [15] 32.3%

CC(C)c1ccc(S(=O)(=O)NC(=O)NC2CCCC2)cc1
inactive: [1] 105% | [2] 98.5% | [3] 97.4% | [4] 97.2% | [5] 105% | [6] 110% | [7] 103% | [8] 105% | [9] 98.9% | [11] 100% | [12] 97.9% | [13] 93.2% | [14] 97.5% | [16] 108% | [15] 103%

COC(=O)c1c2c(c(C)[n+]([O-])c1C)C(=O)C=C(NCc1ccccc1)C2=O
active: [1] -0.203% | [2] 4.33% | [3] -63.3% | [4] -95% | [5] -56.6% | [6] -35.4% | [7] -30.6% | [8] -14% | [9] -34.4% | [10] -67.5% | [11] -89.6% | [12] -27.9% | [13] -62.1% | [14] -12.6% | [16] -34.5% | [15] -10.5%

O=C(N=Nc1c(O)[nH]c2ccccc12)c1oc2ccccc2c1CN1CCN(c2ccccc2)CC1
inactive: [7] 27.3% | [10] 11.4% | [11] 26.3% | [16] 33.6% | [15] 23.1%
active: [1] 7.75% | [2] 6.9% | [3] 3.76% | [4] -79% | [5] -5.86% | [6] -69.9% | [8] -34.9% | [9] -17.7% | [12] 0.43% | [13] -22.7% | [14] -53.1%

COC(=O)c1c2c(c(C)[n+]([O-])c1C)C(=O)C(NCc1ccc(Br)cc1)=CC2=O
active: [2] 4.52% | [4] -27% | [5] 5.51% | [6] -21.5% | [8] -3.23% | [11] -77.4% | [12] 5.24% | [13] -20.1% | [14] 1.37%
inactive: [1] 47.6% | [3] 69.1% | [7] 82.4% | [9] 20.5% | [10] 62.3% | [16] 14.4% | [15] 15.2%

COC(=O)/C(CCC=C(C)C)=C1\[C@@H](OC(C)=O)C[C@@]2(C)[C@H]1C[C@@H](O)[C@H]1[C@@]3(C)CC[C@H](NCc4ccccc4)[C@@H](C)[C@@H]3CC[C@@]12C
inactive: [1] 16.9% | [2] 76.1% | [3] 88.7% | [4] 61.2% | [5] 70.3% | [6] 69.6% | [7] 67.3% | [8] 64.6% | [9] 62.3% | [10] 76.2% | [11] 75.7% | [12] 63.5% | [13] 49.5% | [14] 20.2% | [16] 72.8% | [15] 72.9%

O=C(Cn1cc(COc2ncnc3c2cnn3-c2ccccc2)nn1)Nc1ccccn1
inactive: [1] 84.4% | [2] 92.5% | [3] 93.7% | [4] 92.7% | [5] 95.4% | [6] 100% | [7] 88.3% | [8] 91.5% | [9] 80.9% | [10] 94% | [11] 98% | [12] 102% | [13] 90.4% | [14] 98.2% | [16] 120% | [15] 100%

Nc1nc2c(ncn2[C@@H]2O[C@H](CS)[C@@H](O)[C@H]2O)c(=O)[nH]1
inactive: [1] 94.9% | [2] 99.2% | [3] 93.3% | [4] 99.1% | [5] 103% | [6] 104% | [7] 99.6% | [8] 104% | [9] 107% | [10] 100% | [11] 99.8% | [12] 96% | [13] 101% | [14] 102% | [16] 104% | [15] 101%

COC(=O)C1(C)CCC[C@]2(C)[C@H]3C[C@H]4C(C(C)C)=C[C@]3(CC[C@@H]12)[C@H]1[C@@H]4[C@@H](OCC#CCN2CCOCC2)CC[C@@H]1OCC#CCN1CCOCC1 (some centres not stated)
inactive: [1] 67.7% | [2] 83.2% | [3] 106% | [4] 64.7% | [5] 70.6% | [6] 86.3% | [7] 86.6% | [8] 74.9% | [9] 64.5% | [10] 97.7% | [11] 92.5% | [12] 94.7% | [13] 77.3% | [14] 81% | [15] 93.2%

O=c1c(-c2nc3ccccc3[nH]2)cc2ccccc2n1Cc1cn(Cc2ccc(N3CCOCC3)cc2)nn1
inactive: [1] 80.4% | [2] 37.4% | [3] 77.3% | [5] 40% | [6] 83.5% | [7] 74.7% | [8] 68.8% | [9] 71.4% | [10] 45.9% | [11] 76.6% | [12] 70.7% | [13] 56.8% | [14] 83.6% | [15] 87.3%
active: [4] 6.82%

O=C(/C=C/c1ccc(Cl)cc1)c1ccc(Nc2nc(NCCO)nc(N3CCOCC3)n2)cc1
active: [13] 9.73%
inactive: [1] 12.3% | [2] 83.6% | [3] 101% | [4] 93% | [5] 84% | [6] 63.1% | [7] 90.7% | [8] 88.9% | [9] 67.1% | [11] 77.9% | [12] 50.4% | [14] 18.6% | [16] 99% | [15] 28.5%

CC1(O)COCCCCOc2c(CN)cccc2NC(=O)c2nc(cnc2N)-c2ccc(cc2)S(=O)(=O)C(C)(C)C1 (configuration not stated)
active: [1] -36.8% | [2] -22.8% | [3] 3.73% | [4] -70.2% | [5] -57.3% | [6] -77.2% | [7] -53.2% | [9] -19.8% | [11] -93.4% | [12] -64.2% | [13] -79.4% | [14] -56.5% | [16] -1.91% | [15] -72.7%
inactive: [8] 48.5% | [10] 85.4%

COC(=O)/C(CCC=C(C)C)=C1\[C@@H](OC(C)=O)C[C@@]2(C)[C@H]1C[C@@H](O)[C@H]1[C@@]3(C)CC[C@H](NCCO)[C@@H](C)[C@@H]3CC[C@@]12C
inactive: [1] 101% | [2] 101% | [3] 104% | [4] 107% | [5] 99.4% | [6] 105% | [7] 93.3% | [8] 101% | [9] 103% | [11] 98.9% | [12] 97% | [13] 98.8% | [14] 105% | [16] 106% | [15] 103%

COC(=O)/C(CCC=C(C)C)=C1\[C@@H](OC(C)=O)C[C@@]2(C)[C@H]1CC(=O)[C@H]1[C@@]3(C)CC[C@H](NCc4ccccc4)[C@@H](C)[C@@H]3CC[C@@]12C
inactive: [1] 49.5% | [2] 92.4% | [3] 95% | [4] 80.7% | [5] 73.4% | [6] 89.2% | [7] 73.7% | [8] 88.3% | [9] 92.3% | [11] 91.2% | [12] 81.5% | [13] 82.2% | [14] 73% | [16] 66.6% | [15] 101%

COc1ccc2sc3c(NCCCN)nc4ccccc4c3c(=O)c2c1
active: [1] -6.79% | [2] 0.199% | [6] -22.4% | [9] -32.6% | [11] -79% | [12] -75% | [13] -74.2% | [14] -84.1% | [16] -67.1% | [15] -54.6%
inactive: [3] 82.8% | [4] 34.5% | [5] 58.6% | [7] 70.9% | [8] 68.3% | [10] 82.1%

O=C1Nc2ccccc2/C1=C/c1cccs1
active: [9] -4.77%
inactive: [1] 93.7% | [2] 91.6% | [3] 95.5% | [4] 37% | [5] 72% | [6] 90.5% | [7] 94.8% | [8] 91.8% | [10] 88.5% | [11] 104% | [12] 98.3% | [13] 60.8% | [14] 99.9% | [16] 91.4% | [15] 77.1%

C[C@@H](C(=O)NCCCC#Cc1cnc(Nc2ccc(C#N)cc2)nc1NC1CC1)N(C)C(=O)/C=C/CN(C)C
inactive: [1] 14.9% | [2] 55.9% | [3] 66.3% | [4] 38.7% | [5] 41.1% | [6] 29.3% | [7] 59% | [8] 78.2% | [9] 54.9% | [10] 32.3% | [11] 24.5% | [12] 42.1% | [13] 17.3% | [14] 27.7% | [16] 64.5% | [15] 17.7%

Cc1cccc2c(=O)c3c(sc12)c(N1CCNCC1)nc1ccccc13
inactive: [2] 83.9% | [3] 90.2% | [4] 73.9% | [5] 33.6% | [6] 63.7% | [7] 73% | [8] 83.1% | [9] 86.9% | [10] 80% | [11] 62.5% | [12] 27.6% | [13] 26.7% | [14] 26.9% | [16] 47.5% | [15] 51.3%
active: [1] 7.41%
